“And” between values parts separate entries of the source, which are not always exact repeats. Equal values may be shown once. Inconclusive results are not listed. Unmarked numbers belong to inactive results. The source made the active and inactive calls. Calls follow the shape of the full dose curve.

Assay [1] addresses Bile acid receptor (Homo sapiens) (UniProt Q96RI1). The experiment in a line: qHTS assay for small molecule agonists of farnesoid X receptor signaling (AID 588527).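 Also: series mostly up to about 77 µM; 0% = vehicle basal and 100% = reference agonist.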 The conditions noted are these: HEK293T FXR-UAS-bla, beta-lactamase ratio, 16 h; activation: stronger effect = higher value. A digest of the protocol:
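FXR-UAS-bla HEK293T, 10% dialyzed FBS; cpds up to 92 uM titration, 16 h 37 C; CCF4 dye 2 h RT; fluorescence. Normalized to chenodeoxycholic acid 100 uM (100%) and DMSO (0%); Hill fit gives EC50, efficacy.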

Assay [2] addresses Peroxisome proliferator-activated receptor delta (Homo sapiens) (UniProt Q03181). As to the kind of experiment: qHTS assay for small molecule agonists of peroxisome proliferator-activated receptor delta signaling (AID 588534).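 Also: 0% = DMSO basal wells and 100% = positive control agonist at 10 µM.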 The procedure, abridged:
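Reporter cells were plated and held 5 hrs at 37 C before compounds were added. After 18 hrs at 37 C, CCF4 dye was loaded for 2 hrs at RT and fluorescence measured.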

Bile acid receptor (Homo sapiens), sequence (Q96RI1 whole entry, looked up): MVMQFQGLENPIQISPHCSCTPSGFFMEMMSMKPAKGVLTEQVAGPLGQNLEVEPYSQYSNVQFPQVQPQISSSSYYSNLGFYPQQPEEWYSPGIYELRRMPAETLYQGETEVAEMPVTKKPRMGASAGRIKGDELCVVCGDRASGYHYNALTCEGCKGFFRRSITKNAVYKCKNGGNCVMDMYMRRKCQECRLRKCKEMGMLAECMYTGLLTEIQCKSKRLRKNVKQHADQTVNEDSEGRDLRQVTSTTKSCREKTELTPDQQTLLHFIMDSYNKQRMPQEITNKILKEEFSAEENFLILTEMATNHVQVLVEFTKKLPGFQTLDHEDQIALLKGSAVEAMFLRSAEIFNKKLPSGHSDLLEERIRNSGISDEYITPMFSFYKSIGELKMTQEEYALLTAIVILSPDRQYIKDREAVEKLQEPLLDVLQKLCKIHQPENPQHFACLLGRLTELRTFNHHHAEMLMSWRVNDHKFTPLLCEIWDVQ
Peroxisome proliferator-activated receptor delta (Homo sapiens), sequence (Q03181 whole entry, looked up): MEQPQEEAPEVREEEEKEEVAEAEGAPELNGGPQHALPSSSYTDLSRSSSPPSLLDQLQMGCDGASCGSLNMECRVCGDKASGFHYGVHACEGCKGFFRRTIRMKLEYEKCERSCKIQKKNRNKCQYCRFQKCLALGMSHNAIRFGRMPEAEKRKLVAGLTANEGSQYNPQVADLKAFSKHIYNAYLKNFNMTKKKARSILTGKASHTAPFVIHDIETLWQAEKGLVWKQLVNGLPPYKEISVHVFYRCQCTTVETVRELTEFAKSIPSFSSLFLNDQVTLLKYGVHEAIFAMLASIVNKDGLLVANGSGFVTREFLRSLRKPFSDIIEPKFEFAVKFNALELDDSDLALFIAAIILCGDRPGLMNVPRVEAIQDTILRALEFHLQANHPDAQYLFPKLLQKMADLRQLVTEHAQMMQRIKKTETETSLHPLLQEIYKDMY

Turning to `C=CC(=O)OCC[N+](C)(C)C`, in assay [1], the activation is -2.87%. For the same compound, the compound was called inactive in assay [2].
In the same order, the values of `Nc1cc(Cl)c(N)c(Cl)c1` are -3.48% and “inactive”.
The like results for `C=C(C)C(=O)OCCCCCCCCCC` were, in that order, -1.22% and “inactive”.
The like results for `Cc1ccccc1C#N` were, in that order, -0.262% and “inactive”.
For the compound `O=S(=O)(O)c1cc(S(=O)(=O)O)c2c(N=Nc3ccccc3)c(O)ccc2c1`, the activation in assay [1] was 2.46%. In assay [2], the call was inactive.
The like results for `C/C=C/C/C=C\CCCCCCCCOC(C)=O` were, in that order, -4.9% and “inactive”.
In the same order, the values of `C=Cc1ccccc1Cl` are 0.519% and “inactive”.
On to `BrC/C=C/CBr`, for which, in assay [1], the activation was 1.2%. Further, the compound was classed as inactive in assay [2].
In the same order, the values of `CCc1cccc(C)c1N(C(=O)CS(=O)(=O)O)[C@@H](C)COC` are 1.55% and “inactive”.
Turning to `CC(CCC(=O)O)(c1ccc(O)cc1)c1ccc(O)cc1`, the activation in assay [1] is -2.09% and 0.383%. The compound was classed as inactive in assay [2].
On to `CC(C)(C)c1ccc(C(=O)O)cc1`, for which the activation in assay [1] is -9.49%. In addition, the compound was called inactive in assay [2].
In the same order, the values of `CN(CCO)CC(O)Cn1cnc2c1c(=O)n(C)c(=O)n2C` (stereo not drawn) (tested in a mixture with another compound) are 1.67% and “inactive”.
The like results for `CCCCCCCCCCCCC1CO1` (stereo not drawn) were, in that order, -2.55% and “inactive”.
The like results for `CC(C)O` were, in that order, -0.657% and “inactive”.
Consider `Cc1c(C(=O)O)cccc1[N+](=O)[O-]`, for which, in assay [1], the activation is -2.92%. Moreover, the compound was called inactive in assay [2].
The like results for `CN(C)CCCNCCCN` were, in that order, 2.54% and “inactive”.
The like results for `FB(F)F` were, in that order, 0.812% and “inactive”.
In the same order, the values of `CCOc1cc(OCC)c(C(C)=O)cc1OCC` are 0.582% and “inactive”.
Consider `CCCCCCC(O)CCCCCCCCCCC(=O)O` (stereo not drawn), for which the activation in assay [1] is 3.12%. In addition, the call in assay [2] was inactive.
On to `CC(=O)c1c(C)c([N+](=O)[O-])c(C(C)(C)C)c([N+](=O)[O-])c1C`, for which the activation in assay [1] was 1.55%. The compound was classed as inactive in assay [2].
Turning to `COC(=O)CCSCCC(=O)OC`, in assay [1], the activation is -4.49%. Moreover, the call in assay [2] was inactive.
In the same order, the values of `CCCCC(C=O)CC` (stereo not drawn) are -2.35% and “inactive”.
In the same order, the values of `CC(=O)Nc1ccc(N=Nc2cc(C)ccc2O)cc1` are 0.585% and “inactive”.
In the same order, the values of `c1ccc(COCc2ccccc2)cc1` are -1.69% and “inactive”.
Take `CCc1ccccc1O`: the activation in assay [1] was -1.44%. Besides, the compound was called inactive in assay [2].
The like results for `O=C(O)c1ccc(Cl)c(Cl)c1` were, in that order, -2.87% and “inactive”.
Turning to `C=C1C[C@]23C[C@@]1(O)CC[C@H]2[C@@]12C=C[C@H](O)[C@@](C)(C(=O)O1)[C@H]2[C@@H]3C(=O)O`, the activation in assay [1] was 0.442%. Also, the outcome in assay [2] was inactive.
In the same order, the values of `CCOCCOCCOC(C)=O` are -3.45% and “inactive”.
With `CC(C)(c1cc(Br)c(O)c(Br)c1)c1cc(Br)c(O)c(Br)c1`, the activation in assay [1] was 3.15% and 6.79% and 4.84%. Moreover, the result in assay [2] was inactive.
Turning to `Cc1ccc(C)cc1`, in assay [1], the activation is -1.18%. In assay [2], the compound was called inactive.
Take `c1ccc(B(c2ccccc2)c2ccccc2)cc1`: the activation in assay [1] is 2.92%. Besides, in assay [2], the compound was classed as inactive.
In the same order, the values of `CC(=C/C=C/C(C)=C/C=C/C=C(C)/C=C/C=C(C)/C=C/C(=O)O)/C=C/C(=O)O` are -1.08% and “inactive”.
In the case of `C=CC(=O)NC(C)C`, the activation in assay [1] is -0.191%. The result in assay [2] was inactive.
As to `Cc1ccc(C#N)cc1`, in assay [1], the activation was -2.61%. Besides, the outcome in assay [2] was inactive.
On to `Oc1c(Cl)ccc(Cl)c1Cl`, for which the activation in assay [1] was -2.11%. In assay [2], the outcome was inactive.
In the same order, the values of `CCCCCCCCCc1ccccc1` are 2.7% and “inactive”.
`CC(C)(C)c1cc(C(C)(C)C)c(O)c(C(C)(C)C)c1`: the activation in assay [1] was 8.66%. Further, the outcome in assay [2] was inactive.
The like results for `Cc1ccc(Cl)cc1` were, in that order, -1.75% and “inactive”.
With `CCCCC(CC)COCCCN` (stereo not drawn), the activation in assay [1] was -0.0297%. In assay [2], the outcome was inactive.
In the same order, the values of `O=[N+]([O-])c1ccc(CCO)cc1` are -0.12% and “inactive”.
Turning to `C=CC(=O)OCCCC`, the activation in assay [1] was -3.45%. The outcome in assay [2] was inactive.
The like results for `Cc1c(N)cccc1Cl` were, in that order, -0.769% and “inactive”.
For the compound `O=[N+]([O-])c1cccc(Cl)c1Cl`, the activation in assay [1] is -2.65% and -2.56%. Also, the result in assay [2] was inactive.
Take `Cc1ccc2oc(=O)ccc2c1`: the activation in assay [1] was 0.64% and 1.95%. In assay [2], the result was inactive.
With `c1ccc(Oc2ccccc2)cc1`, the activation in assay [1] is -0.867%. For the same compound, the compound was called inactive in assay [2].
With `CC(C)(C)c1cccc(C(C)(C)C)c1O`, the activation in assay [1] was -3.57%. For the same compound, in assay [2], the outcome was inactive.
In the same order, the values of `OCC(CO)(CBr)CBr` are -0.248% and “inactive”.
As to `Cc1cccc([N+](=O)[O-])c1C(=O)O`, the activation in assay [1] was -1.22%. Further, the result in assay [2] was inactive.
In the same order, the values of `Nc1nc(-c2ccccc2)cs1` are 2.42% and “inactive”.

Source of the values: PubChem BioAssay (NCATS).
